Active and inactive are the calls of the source. Rule for the calls: active = hit-call score of the fitted dose curve at least 0.9, where 1 is the maximum; inactive = score below 0.9.

Cellular tumor antigen p53 (Homo sapiens), sequence (P04637 whole entry, looked up): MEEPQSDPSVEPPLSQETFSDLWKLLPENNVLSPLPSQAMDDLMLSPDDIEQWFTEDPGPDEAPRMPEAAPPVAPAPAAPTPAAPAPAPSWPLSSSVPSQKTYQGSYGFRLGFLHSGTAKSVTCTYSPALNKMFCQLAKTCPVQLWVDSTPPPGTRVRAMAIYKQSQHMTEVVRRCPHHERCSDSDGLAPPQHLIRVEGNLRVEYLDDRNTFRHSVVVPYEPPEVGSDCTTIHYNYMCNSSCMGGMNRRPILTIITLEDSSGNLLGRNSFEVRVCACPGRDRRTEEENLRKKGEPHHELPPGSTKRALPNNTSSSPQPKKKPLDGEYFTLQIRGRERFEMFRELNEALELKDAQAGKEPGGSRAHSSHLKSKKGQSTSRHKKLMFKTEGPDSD

The assay addresses Cellular tumor antigen p53 (Homo sapiens) (UniProt P04637). The assay can be described thus: ATG_p53_CIS: Attagene CIS-FACTORIAL HepG2 Assay for human p53 Transcription Factor (AID 2282994). To be noted: HepG2 p53 cis-element reporter, Attagene mRNA; actives raise or lower the signal. Here is the method: ATG_CIS is a cell-based, multiplexed-readout assay that uses HepG2, a human liver cell line, with measurements taken at 24 hours after chemical dosing in a 24-well plate.ATG_p53_CIS is one of 52 assay component(s) measured or calculated from the ATG_CIS assay. It is designed to make measurements of mRNA induction, a form of inducible reporter, as detected with fluorescence intensity signals by Reverse transcription polymerase chain reaction (RT-PCR) and Capillary electrophoresis technology.Data from the assay component ATG_p53_CIS was analyzed into 1 assay endpoint. This assay endpoint, ATG_p53_CIS, was analyzed with bidirectional fitting relative to DMSO as the negative control and baseline of activity. Using a type of inducible reporter, measures of mRNA for gain or loss-of-signal activity can be used to understand the reporter gene at the transcription factor-level as they relate to the gene TP53. Furthermore, this assay endpoint can be referred to as a primary readout, because this assay has produced multiple assay endpoints where this one serves a reporter gene function. To generalize the intended target to other relatable targets, this assay endpoint is annotated to the dna binding intended target family, where the subfamily is tumor suppressor.
Human liver HepG2 cells are transiently transfected with multiple reporter transcription units (MRTUs) in 6-well plates using FuGene 6 reagent (Roche; 3 ml FuGene/1 mg DNA). The MRTU constructs are regulated by a cis-regulating element (promoter). […] A major difference between the CIS and TRANS system is that in CIS activities of endogenous TFs are measured, whereas the TRANS assay evaluates changes in activities of exogenous, chimeric NR-Gal4 proteins. […] At the end of 24 hour incubation, total RNA was isolated using TriZol reagent (Invitrogen). The isolated RNA is then reverse-transcribed using oligo(dT) primer and Mo-MLV reverse transcriptase (Invitrogen) with DNAse I (Ambion) treatment for 30 min. The one-tenth of the produced cDNA was amplified by PCR using Taq DNA polymerase (Invitrogen) and two reporter sequence-specific primers. The PCR products were fluorescently labeled by primer extension with 6-arboxyfluorescein (6-FAM) 5'-labeled reporter sequence-specific primer (2 min at 95 C, 20 s at 68 C and 10 min at 72 C) and these products were digested with 5U of HpaI (New England Biolabs) for 2h at 37 C. The fragments were purified using Qiaquick PCR columns (Qiagen), analyzed on an ABI 3130xL genetic analyzer (Applied Biosystems) with peak positions identified by using a set of X-rhodamine (ROX)-labeled MapMarker1000 molecular weight standards (BioVentures). The raw capillary electrophoresis data was processed using Attagraph software (Attagene).
For the molecule `CN1COCN(Cc2cnc(Cl)s2)C1=N[N+](=O)[O-]`, the molecule was classed as inactive.

Take `CCNc1nc(Cl)nc(NC(C)(C)C#N)n1`: the call was inactive.

For `CSc1nnc(C(C)(C)C)c(=O)n1N`, the molecule was classed as inactive.

For `CCOP(=S)(OCC)Oc1ccc([N+](=O)[O-])cc1`, the result was inactive.

For `COc1cc(OC)nc(Sc2cccc(Cl)c2C(=O)O)n1`, the molecule was classed as inactive.

In the case of `CCOC(=O)COc1cc(-c2nn(C)c(OC(F)F)c2Cl)c(F)cc1Cl`, the molecule was classed as inactive.

`CCCOc1nn(C(=O)NS(=O)(=O)c2ccccc2C(=O)OC)c(=O)n1C`: the molecule was classed as inactive.

With `COP(=O)(OC)C(O)C(Cl)(Cl)Cl` (stereo not given), the AC50 is 9.92 µM (active).

Take `CSc1nc(NC(C)C)nc(NC(C)C)n1`: the call was inactive.

Take `CCCCOC(=O)c1ccccc1C(=O)O`: the molecule was classed as inactive.

Turning to `CC(C)N(C(=O)SCC(Cl)=C(Cl)Cl)C(C)C`, the call was inactive.

For `CNc1cnn(-c2cccc(C(F)(F)F)c2)c(=O)c1Cl`, the outcome was inactive.

As for `Cc1cc(C2CC2)nc(Nc2ccccc2)n1`, the molecule was called inactive.

As to `CCOP(=S)(Oc1cnc(C(C)(C)C)nc1)OC(C)C` (stereo not given), the molecule was called inactive.

For `CC(Oc1cccc(Cl)c1)C(=O)O` (stereo not given), the result was inactive.

As to `CC(COc1ccc(Oc2ccccc2)cc1)Oc1ccccn1` (stereo not given), the molecule was classed as inactive.

Consider `CCCCN(CC)c1c([N+](=O)[O-])cc(C(F)(F)F)cc1[N+](=O)[O-]`, for which the molecule was classed as inactive.

As to `CC1(C(=O)Nc2ccc(O)c(Cl)c2Cl)CCCCC1`, the molecule was called inactive.

`CCOC(=O)CC(SP(=O)(OC)OC)C(=O)OCC` (stereo not given): the result was inactive.

As for `CCC(CC)Nc1c([N+](=O)[O-])cc(C)c(C)c1[N+](=O)[O-]`, the AC50 is 72.9 µM (active).

As to `CCOP(=S)(OCC)OC(Cl)C(Cl)(Cl)Cl` (stereo not given), the molecule was called inactive.

With `CCc1cccc(C)c1N(C(=O)CCl)C(C)COC` (stereo not given), the molecule was classed as inactive.

With `O=c1ccc(=O)[nH][nH]1`, the molecule was classed as inactive.

Take `COP(=O)(NC(C)=O)SC` (stereo not given): the call was inactive.

In the case of `C#CCC1=C(C)C(OC(=O)C2C(C=C(C)C)C2(C)C)CC1=O` (stereo not given), the AC50 is 80.1 µM (active).

For the molecule `Cc1nn(-c2cc(NS(C)(=O)=O)c(Cl)cc2Cl)c(=O)n1C(F)F`, the outcome was inactive.

In the case of `FC(F)C(F)(F)OCC(Cn1cncn1)c1ccc(Cl)cc1Cl` (stereo not given), the outcome was inactive.

Turning to `CCOP(=S)(OCC)Oc1cc(C)nc(C(C)C)n1`, the result was inactive.

With `CON=C(C(=O)OC)c1ccccc1CON=C(C)c1cccc(C(F)(F)F)c1`, the call was inactive.

With `Nc1nc(N)nc(NC2CC2)n1`, the result was inactive.

For the molecule `CCOP(=S)(OCC)SCCSCC`, the outcome was inactive.

For `CC(C)=CC1C(C(=O)OCN2C(=O)C3=C(CCCC3)C2=O)C1(C)C` (stereo not given), the molecule was called inactive.

As to `CC[C@H](C)[C@H]1O[C@]2(C=C[C@@H]1C)C[C@@H]1C[C@@H](C/C=C(\C)[C@@H](O[C@H]3C[C@H](OC)[C@@H](O[C@H]4C[C@H](OC)[C@@H](NC)[C@H](C)O4)[C@H](C)O3)[C@@H](C)/C=C/C=C3\CO[C@@H]4[C@H](O)C(C)=C[C@@H](C(=O)O1)[C@]34O)O2`, the molecule was classed as inactive.

As to `CCCCSP(=O)(SCCCC)SCCCC`, the molecule was called inactive.

For the molecule `CCCCOC(=O)[C@@H](C)Oc1ccc(Oc2ccc(C#N)cc2F)cc1`, the molecule was called inactive.

Regarding `CN(C)C(=O)Nc1cccc(C(F)(F)F)c1`, the outcome was inactive.

On to `C[Si](Cn1cncn1)(c1ccc(F)cc1)c1ccc(F)cc1`, for which the call was inactive.

As to `CCOP(=O)(NC(C)C)Oc1ccc(SC)c(C)c1` (stereo not given), the molecule was called inactive.

Take `N#CSCSC#N`: the molecule was classed as inactive.

Turning to `CNC(=O)Oc1cccc2c1OC(C)(C)O2`, the AC50 is 6.08 µM (active).
